Experimental data reported in PubChem BioAssay (Tox21).
Inconclusive results are not listed. Active and inactive are the calls of the source. Unless noted, calls come from the whole dose curve; as a rule, active = well fitted curve in the direction sought with a large enough effect in the repeat runs; inconclusive = weak or mixed curves; inactive = no such curve, though single readings can be large; an effect the other way counts as inactive or inconclusive.

Experiments:
[1] = qHTS assay to identify small molecule agonists of the estrogen receptor alpha (ER-alpha) signaling pathway in the presence of an antagonist - cell viability counter screen (AID 1259386);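 note: cells exposed to compounds for 22 h at 37 °C before the viability read; nearly all actives have a fitted effect of over 30% in size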; note: potency is the fitted concentration of half-maximal effect; for activity change, negative = cytotoxicity: series mostly up to about 92 µM
How it was run: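 The test measures whether compounds kill ER-alpha reporter cells (VM7Luc4E2) under antagonist co-treatment (ICI-182,780, 10.0nM). Fluorescence from CellTiter-Fluor is read after a 22hr exposure.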

[2] = target: Progesterone receptor (Homo sapiens) (UniProt P06401); assay: qHTS assay to identify small molecule agonists of the progesterone receptor (PR) signaling pathway (AID 1346784; calls by dose curve; note: nearly all actives have a fitted effect of over 30% in size; note: potency is the fitted concentration of half-maximal effect)
Chain of Progesterone receptor (Homo sapiens) (P06401 whole entry, looked up): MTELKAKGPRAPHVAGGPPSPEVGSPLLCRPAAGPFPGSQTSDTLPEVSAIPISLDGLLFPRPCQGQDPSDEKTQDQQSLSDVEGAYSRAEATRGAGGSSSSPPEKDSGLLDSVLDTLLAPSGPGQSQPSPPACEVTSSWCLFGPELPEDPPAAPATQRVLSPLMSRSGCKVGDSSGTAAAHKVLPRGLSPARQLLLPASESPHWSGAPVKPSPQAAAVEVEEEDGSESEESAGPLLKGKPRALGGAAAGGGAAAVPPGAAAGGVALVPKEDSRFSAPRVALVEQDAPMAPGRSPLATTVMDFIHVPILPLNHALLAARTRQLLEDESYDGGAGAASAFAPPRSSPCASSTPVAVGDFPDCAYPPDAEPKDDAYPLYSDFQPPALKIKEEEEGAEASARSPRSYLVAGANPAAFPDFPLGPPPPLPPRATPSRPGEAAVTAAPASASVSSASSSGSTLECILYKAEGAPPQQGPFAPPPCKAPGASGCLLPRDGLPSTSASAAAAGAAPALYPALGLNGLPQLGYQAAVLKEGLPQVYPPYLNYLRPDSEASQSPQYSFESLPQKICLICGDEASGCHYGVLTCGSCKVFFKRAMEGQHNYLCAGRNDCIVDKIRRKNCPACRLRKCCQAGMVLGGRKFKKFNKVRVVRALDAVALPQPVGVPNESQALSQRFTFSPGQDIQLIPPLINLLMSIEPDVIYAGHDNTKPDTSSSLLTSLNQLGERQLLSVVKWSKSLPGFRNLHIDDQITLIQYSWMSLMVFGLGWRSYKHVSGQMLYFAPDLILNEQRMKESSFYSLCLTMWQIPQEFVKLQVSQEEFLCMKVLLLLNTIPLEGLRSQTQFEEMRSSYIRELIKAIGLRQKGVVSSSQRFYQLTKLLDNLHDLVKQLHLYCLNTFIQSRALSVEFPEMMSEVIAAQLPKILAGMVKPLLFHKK
How it was run: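 PR-UAS-bla HEK 293T cells (beta-lactamase reporter under UAS) in 2% charcoal-stripped FBS, dosed with 23 nL compound after 6 hr, incubated 16hr at 37C. LiveBLAzer B/G FRET substrate added, fluorescence read after 2 hours.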

[3] = qHTS assay to identify small molecule antagonists of the progesterone receptor (PR) signaling pathway - cell viability counter screen (AID 1346798); note: nearly all actives have a fitted effect of over 50% in size; note: potency is the fitted concentration of half-maximal effect; for activity change, negative = cytotoxicity: series mostly up to about 92 µM
How it was run: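 PR-UAS-bla HEK293T cells, 3,000/well in 2% charcoal-stripped FBS medium, dosed with compounds plus R5020 agonist and incubated 16 h at 37C. Viability then measured in the same wells by CellTiter-Glo luminescence after 30 min at RT.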

[4] = qHTS assay to identify small molecule antagonists of the TGF-beta/Smad signaling pathway - cell viability counter screen (AID 1346824); note: nearly all actives have a fitted effect of over 50% in size; note: potency is the fitted concentration of half-maximal effect
How it was run: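 SBE-bla HEK 293T cells were plated overnight at 37 C, then given compounds in DMSO plus TGF-beta1 (added as 0.25 ng/mL solution) for 5 hr. After the bla read, CellTiter-Glo was added to the same wells and luminescence read after 30 min at room temperature.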

[5] = qHTS assay to identify small molecule agonists of the TGF-beta/Smad signaling pathway - cell viability counter screen (AID 1346829); note: nearly all actives have a fitted effect of over 45% in size; note: potency is the fitted concentration of half-maximal effect; for activity change, negative = cytotoxicity: top concentration of the series differs between compounds
How it was run: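 After overnight seating at 37 C and 5% CO2, reporter cells got compounds for 5 hr and FRET substrate for 2 hr; cell viability then came from CellTiter-Glo luminescence.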

[6] = qHTS assay to identify small molecule agonists of the TGF-beta/Smad signaling pathway (AID 1346859; active = well fitted activation curve with a large enough effect in the signal ratio in the repeat runs, not every such curve was filed as active; the % refers to the signal ratio; note: potency is the fitted concentration of half-maximal effect; for activation: series mostly up to about 77 µM)
How it was run: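 SBE-bla HEK293T cells plated overnight, then compound exposure for 5 h at 37 C. Beta-lactamase reporter read with LiveBLAzer B/G FRET substrate after 2 h at room temperature, fluorescence at 405 nm excitation, 460/530 nm emission.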

[7] = target: Thyrotropin-releasing hormone receptor (Homo sapiens) (UniProt P34981); assay: qHTS assay to identify small molecule antagonists of the thyrotropin-releasing hormone receptor (TRHR) signaling pathway (AID 1346877; active = well fitted inhibition curve with a large enough effect in the repeat runs, not every such curve was filed as active; note: series mostly up to about 51 µM)
Chain of Thyrotropin-releasing hormone receptor (Homo sapiens) (P34981 whole entry, looked up): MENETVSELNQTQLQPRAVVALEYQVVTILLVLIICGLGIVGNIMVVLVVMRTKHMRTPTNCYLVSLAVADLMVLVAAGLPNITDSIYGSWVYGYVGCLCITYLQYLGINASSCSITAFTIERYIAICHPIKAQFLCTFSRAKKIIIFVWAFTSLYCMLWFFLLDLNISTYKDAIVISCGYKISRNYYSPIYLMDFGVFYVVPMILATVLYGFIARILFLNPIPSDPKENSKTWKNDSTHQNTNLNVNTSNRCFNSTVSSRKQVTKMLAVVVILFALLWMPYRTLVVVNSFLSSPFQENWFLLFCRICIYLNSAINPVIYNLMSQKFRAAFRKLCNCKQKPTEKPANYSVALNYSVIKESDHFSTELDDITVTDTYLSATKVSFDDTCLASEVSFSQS
How it was run: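 Overnight-plated (18 h, 37 °C) HEK293 cells expressing TRHR were dye-loaded 2 h, treated with compound, then stimulated with TRH at 1 nM final. Fluorescence intensity was captured every second for 3 min.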

[8] = target: Thyrotropin-releasing hormone receptor (Homo sapiens) (UniProt P34981); assay: qHTS assay to identify small molecule agonists of the thyrotropin-releasing hormone receptor (TRHR) signaling pathway (AID 1346891; calls by dose curve; note: series mostly up to about 58 µM)
How it was run: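 HEK293 cells expressing TRHR plated 18 h at 37 C/5% CO2, calcium dye-loaded 2 h at 37 C, then compound added (agonist mode); kinetic calcium fluorescence read 3 min at 1 s intervals; 15 concentrations in triplicate.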

[9] = qHTS assay to identify small molecule agonists of the progesterone receptor (PR) signaling pathway - cell viability counter screen (AID 1346799; calls by dose curve; note: nearly all actives have a fitted effect of over 45% in size; note: potency is the fitted concentration of half-maximal effect)
How it was run: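 Counter screen in the PR-UAS-bla HEK293T wells (2% charcoal-stripped FBS, 16 h compound exposure at 37 C) after the bla read. CellTiter-Glo added, 30 min at room temperature, luminescence read as cell viability.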

[10] = target: Progesterone receptor (Homo sapiens) (UniProt P06401); assay: qHTS assay to identify small molecule antagonists of the progesterone receptor (PR) signaling pathway (AID 1346795; active = well fitted inhibition curve with a large enough effect in the signal ratio in the repeat runs, not every such curve was filed as active; the % refers to the signal ratio; note: potency is the fitted concentration of half-maximal effect)
How it was run: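 PR-UAS-bla HEK293T cells with beta-lactamase reporter under UAS control, in 2% charcoal-stripped FBS, treated with compounds plus 1 nM promegestone (R5020, final) for 16 hr at 37C. Read-out: FRET beta-lactamase substrate fluorescence after 2 hr at room temperature.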
% is set by controls: 0 for no effect and ±100 for the full control effect.

Cn1cc(C(=O)[C@@H]2CCc3nc[nH]c3C2)c2ccccc21
active: Potency [3] 23.7 µM
inactive: Potency [1] | Potency [2] | Potency [4] | Potency [5] | Potency [6] | Potency [7] | Potency [8]

O=c1c(-c2ccccc2)c1-c1ccccc1
inactive: Potency [1] | Potency [2] | Potency [9] | Potency [4] | Potency [5] | Potency [6] | Potency [7] | Potency [8]

CCC(CN)=C(c1ccccc1)c1ccccc1
inactive: Potency [1] | Potency [2] | Potency [9] | Potency [4] | Potency [5] | Potency [6] | Potency [7] | Potency [8]

CCCCCCCCS(=O)C(C)Cc1ccc2c(c1)OCO2 (centres undefined)
inactive: Potency [1] | Potency [2] | Potency [4] | Potency [5] | Potency [8]
active: Potency [10] 44.1 µM

CC(C)c1ccc2c(c1)CC[C@H]1[C@](C)(CN)CCC[C@]21C
inactive: Potency [1] | Potency [2] | Potency [10] | Potency [4] | Potency [6]

Fc1ccc([C@@H]2CCNC[C@H]2COc2ccc3c(c2)OCO3)cc1
inactive: Potency [1] | Potency [2] | Potency [3] | Potency [4] | Potency [5] | Potency [6] | Potency [7] | Potency [8]

NNc1nc(-c2ccccc2)cs1
active: Potency [1] 56 µM | Potency [10] 19.9 µM
inactive: Potency [2] | Potency [4] | Potency [5] | Potency [7] | Potency [8]

Oc1cccc2cc3cccc(O)c3c(O)c12
inactive: Potency [1] | Potency [2] | Potency [3] | Potency [9] | Potency [4] | Potency [5] | Potency [6]

N#CC1(c2ccc(F)cc2)CCC(=O)CC1
inactive: Potency [1] | Potency [2] | Potency [9] | Potency [4] | Potency [5] | Potency [6] | Potency [7] | Potency [8]

CSc1ccc(/C=C2/C(C)=C(CC(=O)O)c3cc(F)ccc32)cc1
inactive: Potency [1] | Potency [2] | Potency [3] | Potency [9] | Potency [4] | Potency [5] | Potency [7] | Potency [8]

Oc1c(Cl)cc(Cl)c2cccnc12
active: Potency [10] 0.841 µM
inactive: Potency [1] | Potency [2] | Potency [4] | Potency [5] | Potency [7] | Potency [8]

CCC(Cl)C(Cl)C(Cl)CC(Cl)C(Cl)C(C)Cl (centres undefined)
inactive: Potency [1] | Potency [2] | Potency [5] | Potency [6] | Potency [7] | Potency [8]
active: Potency [10] 17.2 µM

CCCN(CCC)C(=O)C(CCC(=O)OCCCN1CCN(CCOC(=O)Cc2c(C)n(C(=O)c3ccc(Cl)cc3)c3ccc(OC)cc23)CC1)NC(=O)c1ccccc1 (centres undefined)
active: Potency [1] 21.1 µM
inactive: Potency [2] | Potency [4] | Potency [5]

C[C@@H](NCCCc1cccc(C(F)(F)F)c1)c1cccc2ccccc12
inactive: Potency [1] | Potency [2] | Potency [7] | Potency [8]
active: Potency [3] 26.6 µM

O=C(OCC1CO1)C1CCCCC1C(=O)OCC1CO1 (centres undefined)
inactive: Potency [1] | Potency [2] | Potency [4] | Potency [5]

COCCCC/C(=N\OCCN)c1ccc(C(F)(F)F)cc1
inactive: Potency [1] | Potency [2] | Potency [4] | Potency [5] | Potency [6]

O=C1CCCCCN1SSN1CCCCCC1=O
inactive: Potency [1] | Potency [2] | Potency [10] | Potency [6] | Potency [7] | Potency [8]

O=[N+]([O-])c1cc(Cl)c(Cl)c(Cl)c1Cl
inactive: Potency [1] | Potency [2] | Potency [3] | Potency [4] | Potency [5] | Potency [7] | Potency [8]

[O-][n+]1ccccc1SSc1cccc[n+]1[O-]
active: Potency [1] 8.2 µM | Potency [3] 0.116 µM | Potency [9] 0.116 µM
inactive: activation [2] -12.3% [at 19 µM] | viability change, negative = cytotoxic [4] -6.42% [at 15.8 µM] | activity change, negative = cytotoxicity [5] -3.22% [at 15.8 µM] | activation [6] -0.0146% [at 15.8 µM] | activity, negative = inhibition [7] -2.61% [at 10.5 µM] | activation [8] 5.02% [at 11.8 µM]

CC(C)C(C)(C)C(C)(C)C(C)(C)S
inactive: Potency [1] | Potency [2] | Potency [4] | Potency [5] | Potency [6] | Potency [7] | Potency [8]

O=C(c1ccc(F)cc1)C1CCN(CCn2c(=O)[nH]c3ccccc3c2=O)CC1
inactive: Potency [1] | Potency [2] | Potency [3] | Potency [9] | Potency [4] | Potency [5]

CC(C)(C)CC(C)(C)c1ccc(OCCOCC[N+](C)(C)Cc2ccccc2)cc1
inactive: Potency [2] | Potency [6]
active: Potency [1] 61.1 µM | Potency [3] 54.4 µM | Potency [9] 48.5 µM | Potency [4] 48.9 µM | Potency [5] 43.6 µM

Nc1c2ccccc2nc2ccccc12
active: Potency [2] 4.79 µM | Potency [6] 23.9 µM
inactive: Potency [1] | Potency [4] | Potency [5]

CCCCCCCCCCn1cc[n+](CCCCCCCCCC)c1C
inactive: Potency [2] | Potency [6] | Potency [7] | Potency [8]
active: Potency [1] 30.7 µM | Potency [3] 21.7 µM | Potency [9] 30.7 µM | Potency [4] 24.6 µM | Potency [5] 21.9 µM

NNc1nc(-c2ccc([N+](=O)[O-])cc2)cs1
active: Potency [1] 24.3 µM
inactive: Potency [2] | Potency [3] | Potency [4] | Potency [7] | Potency [8]

CC(C)OC(=O)c1cc2c(OCC(O)CNC(C)(C)C)cccc2[nH]1 (centres undefined)
inactive: Potency [1] | Potency [2] | Potency [4] | Potency [5] | Potency [6] | Potency [7] | Potency [8]
